Test results from PubChem BioAssay (NCI).
About 83,000 compounds went through this panel and 20% of them were active in at least one assay; those are over-represented in the sample as a whole.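 Each cell line was grown in a 96-well plate and treated with one concentration of compound for 48 hours. Values below 10 were considered active.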 Calls of active or inactive are those of the source.

Tests used:
Test in all cases: NCI-60 one-dose screen, 48 h (100 = growth as untreated, 0 = no growth, -100 = all killed)
Conditions in all cases: 10 µM unless noted
[1] = system: NCI-H23 lung
[2] = system: NCI-H226 lung
[3] = system: NCI-H322M lung
[4] = system: HOP-62 NSCLC
[5] = system: NCI-H460 lung
[6] = system: HOP-92 NSCLC
[7] = system: NCI-H522 lung
[8] = system: A549/ATCC NSCLC
[9] = system: 786-0 renal
[10] = system: COLO 205 colon

Measured: growth

CC1(C)C(=O)/C(=C\c2cccnc2)C[C@]2(C)[C@H]3CC[C@@H]4[C@@H](C(=O)/C=C/c5ccncc5)CC[C@@]4(C)[C@]3(C)CC[C@@H]12
inactive: [3] 39.9% | [5] 23.7% | [6] 16.1% | [7] 30.1% | [10] 12.3%
active: [1] 5.99% | [2] 1.56% | [4] 2.07% | [8] 1.98% | [9] -55.7%

COc1ccc(-c2nc(SCC(=O)Nc3ccc(C(C)=O)cc3)[nH]c(=O)c2C#N)cc1
inactive: [1] 97.2% | [2] 91% | [3] 101% | [4] 101% | [5] 111% | [6] 98.3% | [7] 67.9% | [8] 85.3% | [9] 94.7% | [10] 115%

COC(=O)CCCCCn1c2ccccc2c2c3c(c4c5ccccc5[nH]c4c21)C(=O)N(O)C3=O
inactive: [1] 44.1% | [2] 74.4% | [3] 62.4% | [4] 26% | [5] 33.4% | [6] 79.4% | [8] 80.3% | [9] 76.6% | [10] 36.5%
active: [7] -60%

CC(=O)Nc1cc(F)cc(C(F)(F)F)c1Cl
inactive: [1] 92.2% | [2] 91% | [3] 98.7% | [4] 99.3% | [5] 98.6% | [6] 93.7% | [7] 100% | [8] 103% | [9] 94.3% | [10] 109%

O=C1CN(c2ccccc2)C(=O)C1C(=O)Nc1ccc(Cl)c(Cl)c1 (stereo not given)
active: [4] 9.46% [100 µM] | [5] -2.82% [100 µM] | [7] 8.5% [100 µM] | [9] 0.0265% [100 µM] | [10] -23.1% [100 µM]
inactive: [1] 31.2% [100 µM] | [2] 41.6% [100 µM] | [3] 19.6% [100 µM] | [6] 10.6% [100 µM] | [8] 16.2% [100 µM]

CCc1ccccc1NC(=O)c1sc2nc3c(cc2c1N)CCCC3
inactive: [1] 52.7% | [2] 73.4% | [3] 74.9% | [4] 35.6% | [5] 20.6% | [6] 37.1% | [7] 15% | [8] 36.7% | [9] 44.1% | [10] 36%

CC1(C)c2ccccc2C(=O)C1(Br)Cc1ccccc1 (stereo not given)
inactive: [1] 74.1% | [2] 94.1% | [3] 95.5% | [4] 95% | [5] 96.8% | [6] 83% | [7] 83.1% | [8] 94.6% | [9] 81.7% | [10] 97.9%

Cc1cc(C)n(Cc2cc(C(C)(C)C)cc(C(C)(C)C)c2)c(=O)c1C#N
inactive: [1] 101% | [2] 93.3% | [3] 92.5% | [4] 96.3% | [5] 93.9% | [6] 86% | [7] 83.9% | [8] 98% | [9] 93.5% | [10] 110%

COC(=O)[C@]12CC[C@@H](C(C)=O)[C@@H]1[C@H]1CC[C@@H]3[C@@]4(C)C/C(=C/c5cccnc5)C(=O)C(C)(C)[C@@H]4CC[C@@]3(C)[C@]1(C)CC2
inactive: [1] 53.2% | [2] 48.1% | [3] 93.9% | [4] 103% | [5] 70.9% | [6] 66.7% | [7] 47.5% | [8] 51.4% | [9] 84.9% | [10] 82.5%

Cn1c2c(c3ccc(Cl)cc31)-n1cccc1C2=O
inactive: [1] 95.2% | [2] 99.3% | [3] 85.4% | [4] 107% | [5] 92.9% | [6] 81.8% | [7] 71.3% | [8] 75.1% | [9] 80.9% | [10] 90.4%

Cc1cc(C)c(NC(=O)c2sc3nc4c(cc3c2N)CCCC4)c(C)c1
active: [7] 4.49%
inactive: [1] 59.8% | [2] 78.6% | [3] 88.7% | [4] 24.1% | [5] 28.8% | [6] 52.3% | [8] 50.1% | [9] 47.3% | [10] 42.6%

CC(C)=CCC[C@](C)(O)[C@H]1CC[C@]2(C)[C@@H]1CC[C@@H]1[C@@]3(C)C/C(=C/c4ccc(Br)cc4)C(=O)C(C)(C)[C@@H]3CC[C@]12C
inactive: [1] 85.3% | [2] 82.7% | [3] 101% | [4] 98.5% | [5] 96.3% | [6] 75.5% | [7] 96.4% | [8] 76.6% | [9] 93.8% | [10] 99.1%

S=c1[nH]nc2ccccn12
inactive: [1] 104% | [2] 122% | [3] 105% | [4] 102% | [5] 109% | [6] 100% | [7] 82.3% | [8] 106% | [9] 112% | [10] 118%
